Bioassay records deposited in PubChem by National Center for Advancing Translational Sciences (NCATS).
Cycloheximide cs: Cycloheximide Counterscreen for Small Molecule Inhibitors of Shiga Toxin | cell reporter, cycloheximide protein synthesis inhibition counterscreen | max response, % | 300,000 compounds, 12% hits; in the data active means max response mostly above about 13%, no sharp cut-off; inactive means mostly below about 14%; further: read at 38.3 µM for the half of the compounds with a filed dose; 0% is about no effect
Pf growth 96h: Primary qHTS for delayed death inhibitors of the malarial parasite plastid, 96 hour incubation. P. falciparum luciferase reporter growth, 96 h. Potency, µM (top dose mostly 28.7 µM), for the others: top-dose activity change, negative = inhibition, actives largely listed as inhibitors. 320,000 compounds, 6.9% hits; further: potency means the concentration at half of the fitted maximal effect; on the % scale 0 is the no-effect control and ±100 the full control effect
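Luminescence readout: decreased luciferase signal marks inhibited growth of reporter-expressing P. falciparum in infected red cells (2% hematocrit, 0.05% parasitemia final), exposed to compound two generations (96 h, 37 C, 5% CO2).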
HCMV inh: qHTS Assay for inhibitors of the human cytomegalovirus (HCMV); HFF cells, HCMV-luciferase reporter, 72 h; hits give low values; 410,000 compounds, 4.5% hits; activity change, negative = inhibition, % at 57.5 µM; in the data active means activity change below about -60%; inconclusive means no clear call, values can overlap the other calls; inactive means above about -39%; further: on the % scale 0 is the no-effect control and ±100 the full control effect
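After 16 h attachment at 37C, HFF cells received test compound and HCMV-luciferase (1 PFU/cell); reporter luminescence read 72 h later, data normalized against buffer-only and known inhibitor Salinomycin.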
HCV inh: qHTS Assay for Inhibitors of Hepatitis C Virus (HCV); 340,000 compounds, 3.4% hits; Potency, µM (titrated, usually from 41.8 µM), inactives show at the highest dose activity change, negative = inhibition, most hits filed as inhibitors; Huh7.5.1 HCVcc-Cre infection, luciferase reporter, 44 h; further: potency means the concentration at half of the fitted maximal effect; on the % scale 0 is the no-effect control and ±100 the full control effect
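A cell-based infection assay in which seeded cells (1,000 per well) receive test compound after 4 h, are inoculated with HCVcc-Cre at approximately 0.5 moi, and are incubated 44 h before luminescence detection.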
Pf growth 48h: Primary qHTS for delayed death inhibitors of the malarial parasite plastid, 48 hour incubation | 310,000 compounds, 5.9% hits | P. falciparum luciferase growth in erythrocytes, 48 h | AID 504832, 2011 | Potency, µM (highest dose often 28.7 µM), for inactives: at the highest dose activity change, negative = inhibition, most hits filed as inhibitors; further: potency means the concentration at half of the fitted maximal effect; on the % scale 0 is the no-effect control and ±100 the full control effect
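Cell-based growth assay: transgenic P. falciparum expressing firefly luciferase, cultured in red cells within RPMI 1640 containing 0.5% w/v Albumax, 24 mM bicarbonate and gentamycin. A drop in luciferase activity indicates inhibition.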
Shiga inhibitor: A qHTS for Small Molecule Inhibitors of Shiga Toxin. Vero cells, Shiga toxin protein synthesis inhibition reporter. inhibition, % at 38.7 µM. 290,000 compounds, 9.2% hits. AID 2315, 2010; in the data active means inhibition mostly above about 28%, no sharp cut-off; inactive means mostly below about 43%; further: 0% is about no effect
* hit, by the source's call. Hits are enriched below; roughly 21% of the tested compounds scored in any of these assays. Unless noted, the call rests on the fitted dose curve; in most records, active means well fitted inhibition curve with a large enough effect; inconclusive means small, poorly fitted or top-dose-only effect, or another doubt; inactive means no such curve, though single readings can be large or run the other way.

`CC(Oc1ccccc1)C(=O)OCc1cc(=O)n2nc(C(C)C)sc2n1` (stereo not given) gave HCMV inh -10.
Cc1nc(Oc2ccc(S(=O)(=O)N3CCOCC3)cc2Cl)c2c3c(sc2n1)CCCC3 was read as Cycloheximide cs -1, Pf growth 96h 13µM*, HCMV inh -33, HCV inh -7%, Pf growth 48h inconclusive and Shiga inhibitor -7.
CC(CNC(=O)c1ccc2nc(CCc3ccccc3)oc2c1)c1ccccc1 (stereo not given) was read as HCMV inh 27.
CN1CCN(C(=S)NC(=O)c2ccccc2Br)CC1 was read as Cycloheximide cs -1, Pf growth 96h 1.9µM*, HCMV inh -4, HCV inh 9%, Pf growth 48h -8% and Shiga inhibitor -5.
Screening Cc1[nH]n(-c2ccccc2)c(=O)c1N=Nc1ccccc1O returned Cycloheximide cs 1, Pf growth 96h 28%, HCMV inh -99*, HCV inh 4.5µM*, Pf growth 48h inconclusive and Shiga inhibitor -2.
`CCC(=O)OCc1cnc(C)c2oc(=O)c(C(=O)Nc3ccccc3C(F)(F)F)cc12` gave HCMV inh -4.
`CC(C)OC(=O)c1nn2c(C(F)(F)F)cc(-c3ccco3)nc2c1Cl` gave Cycloheximide cs 1, Pf growth 96h 13µM*, HCMV inh -4, HCV inh 9%, Pf growth 48h 8% and Shiga inhibitor -7.
For CC(Sc1nc(-c2ccc(F)cc2)cs1)C(=O)N1c2ccccc2CC1C (stereo not given) the results were Cycloheximide cs 0, Pf growth 96h -11%, HCMV inh -9, HCV inh 22µM*, Pf growth 48h inconclusive and Shiga inhibitor 17.
CC(=O)c1ccc(NC(=O)CCCN2C(=O)C(c3ccccc3)Oc3cccnc32)cc1 (stereo not given) was read as Cycloheximide cs 13, Pf growth 96h inconclusive, HCMV inh -23, HCV inh -22%, Pf growth 48h inconclusive and Shiga inhibitor -13.
For COc1ccc(-c2nc(SCCOc3cc(C)ccc3C(C)C)n3[nH]c(=O)cc3n2)cc1 the results were HCMV inh 7.
`Cc1cc(C)c(-c2csc(-c3cc4ccccc4oc3=O)n2)cc1C` gave HCMV inh 7.
Screening COc1ccc(-c2ccc(OC)c(C3C4C=CCC(C)C4C(=O)N3Cc3ccccc3)c2)cc1OC (stereo not given) returned Cycloheximide cs 5 and Shiga inhibitor -3.
`O=C(CCCCn1c(=O)c2ccccc2n(Cc2cccc(F)c2)c1=O)NCc1ccc2c(c1)OCO2` gave HCMV inh 8.
For O=C(Cc1ccc(S(=O)(=O)N2CCOCC2)s1)N1CCN(S(=O)(=O)c2ccc(Cl)cc2)CC1 the results were Pf growth 96h 4.7µM*, HCMV inh -11, HCV inh -30% and Pf growth 48h 7.4µM*.
For O=S(=O)(Cc1ccccc1)C1CCCCC1O (stereo not given) the results were Cycloheximide cs 2, Pf growth 96h 26%, HCMV inh 20, HCV inh -4%, Pf growth 48h -7% and Shiga inhibitor 3.
For CN(C)c1ccc(/C=N\Nc2nc(-c3ccccc3)cc(=O)[nH]2)cc1 the results were Cycloheximide cs -1, Pf growth 96h 2.3µM*, HCMV inh 63, HCV inh 4%, Pf growth 48h 2.3µM* and Shiga inhibitor -19.
